The results in this text go back to PubChem BioAssay (NCATS).

Results filed as inconclusive are left out. Activity calls are given as the source filed them. Calls follow the shape of the dose curve; as a rule, active = well fitted curve in the direction sought with a large enough effect; inconclusive = small, poorly fitted or top-dose-only effect, or another doubt; inactive = no such curve, though single readings can be large; an effect the other way counts as inactive or inconclusive.

Assay [1] addresses N-terminal Xaa-Pro-Lys N-methyltransferase 1 (Homo sapiens) (UniProt Q9BV86). Put plainly: qHTS Assay for Inhibitors of N-terminal methyltransferase 1 (NTMT1): LOPAC validation of the NTMT1 SAHH-coupled ThioGlo3 Assay (AID 1347143).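 Also: SAH from peptide methylation measured as thiol fluorescence via SAHH coupling and ThioGlo3; nearly all actives have a fitted effect of over 70% in size.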 Also: potency is read from the fitted curve at half-maximal effect. The method, boiled down: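 Inhibition of NTMT1 methylation of peptide SPKRIA is followed by converting SAH with SAHH and labelling the released thiol with ThioGlo3. Plates are read at 340/450nm before and 30 min after reagent addition, both at room temperature.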
A general note: qHTS replaces the single test concentration by a dilution series.

Assay [2] deals with Zika virus NS2B-NS3 protease (unlinked). Put plainly: Optimization of GU AMC qHTS for Zika virus inhibitors: Unlinked NS2B-NS3 protease assay (AID 1347151). Also: nearly all actives have a fitted effect of over 80% in size. Also: potency is read from the fitted curve at half-maximal effect. The method, boiled down:
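Unlinked protease (25 nM final); buffer 10 mM Tris-HCl pH 8.0 + 0.01% Tween 20; AMC substrate; 15 min RT, dark; Δfluorescence normalized to no-inhibitor/no-enzyme controls; 4-parameter Hill fit.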

Assay [3] has as its target Furin (Homo sapiens) (UniProt P09958). Put plainly: Furin counterscreen qHTS for Zika virus inhibitors (AID 1347149). Also: nearly all actives have a fitted effect of over 70% in size. Also: potency is read from the fitted curve at half-maximal effect. Summed up:
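Fluorogenic cleavage of BOC-RVRR-AMC (2 microM final, Km ~15 µM) was monitored (ex 340, em 450 nm) at 37C after 15 min RT preincubation of 5 nM furin with compounds in HEPES pH 7.0 buffer with CaCl2 and Triton X-100. Percent inhibition was fitted to a 4-parameter Hill curve.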
(In general: The purpose of a counterscreen is to sort out artefacts and off-target activity.)

Assay [4] can be described thus: qHTS of pediatric cancer cell lines to identify multiple opportunities for drug repurposing: Confirmatory screen for SK-N-MC cells (AID 1347111).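 Also: potency is read from the fitted curve at half-maximal effect; cells exposed to compound for 48 h before the readout; nearly all actives have a fitted effect of over 70% in size.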 The method, boiled down: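 Seed 500-1,000 cells/well; rest 5 h at 37 degrees C. Pin-transfer compounds, 11-point titration. Incubate 48 h. Add CellTiter-Glo, 15 min RT, read luminescence.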
Assay [5] is described as follows: qHTS of pediatric cancer cell lines to identify multiple opportunities for drug repurposing: Confirmatory screen for BT-12 cells (AID 1347112).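 Also: viability read after 48 h of compound exposure; nearly all actives have a fitted effect of over 55% in size.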 Summed up:
(§1)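 Cells (500-1,000/well) rested 5 h, then received compounds for 48 h; metabolically active cells were measured by CellTiter-Glo luminescence. Final concentrations spanned up to 46 µM (MIPE, 11-point) or 0.59 nM-46 µM (NPC, 8-point) in primary screens, 11-point in follow-ups.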

Assay [6] in a line: qHTS of pediatric cancer cell lines to identify multiple opportunities for drug repurposing: Confirmatory screen for NB-EBc1 cells (AID 1347115).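 Also: potency is read from the fitted curve at half-maximal effect; cells exposed to compound for 48 h before the viability read; nearly all actives have a fitted effect of over 45% in size.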 The method, boiled down:
as §1

Assay [7] in a line: qHTS of pediatric cancer cell lines to identify multiple opportunities for drug repurposing: Confirmatory screen for SJ-GBM2 cells (AID 1347116). Also: nearly all actives have a fitted effect of over 60% in size. The method, boiled down: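 Viability measured as metabolically active cells via CellTiter-Glo luminescence following 48 hours of compound exposure, 11-point dilutions in confirmatory testing. 500-1,000 cells/well plated 5 hours before dosing; controls were DMSO and 2.3 µM bortezomib.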

A short description of assay [8]: qHTS of pediatric cancer cell lines to identify multiple opportunities for drug repurposing: Confirmatory screen for TC32 cells (AID 1347118).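 Also: potency is read from the fitted curve at half-maximal effect; cells exposed to compound for 48 h before the read; nearly all actives have a fitted effect of over 65% in size.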 The method, boiled down: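 Measured quantity: luminescence from CellTiter-Glo, reflecting metabolically active TC32 cells following 48 h of compound. Curves came straight from multi-point titrations, with 8 or 11 points in primary and 11 in confirmatory screening.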

The nature of assay [9]: qHTS of pediatric cancer cell lines to identify multiple opportunities for drug repurposing: Confirmatory screen for MG 63 (6-TG R) cells (AID 1347119). Also: potency is read from the fitted curve at half-maximal effect; nearly all actives have a fitted effect of over 55% in size. The method, boiled down:
as §1

Assay [10] is described as follows: qHTS of pediatric cancer cell lines to identify multiple opportunities for drug repurposing: Confirmatory screen for control Hh wild type fibroblast cells (AID 1347121). Also: nearly all actives have a fitted effect of over 70% in size. Summed up:
as §1

Assay [11] in a line: qHTS of pediatric cancer cell lines to identify multiple opportunities for drug repurposing: Confirmatory screen for U-2 OS cells (AID 1347122). Also: potency is read from the fitted curve at half-maximal effect; nearly all actives have a fitted effect of over 65% in size. Summed up: as §1
Assay [12] is described as follows: qHTS of pediatric cancer cell lines to identify multiple opportunities for drug repurposing: Confirmatory screen for RD cells (AID 1347124).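 Also: cells exposed to compound for 48 h before viability readout; nearly all actives have a fitted effect of over 65% in size.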 The method, boiled down: as §1
Assay [13] can be described thus: qHTS of pediatric cancer cell lines to identify multiple opportunities for drug repurposing: Confirmatory screen for Rh18 cells (AID 1347125). Also: nearly all actives have a fitted effect of over 55% in size. The method, boiled down: as §1
A short description of assay [14]: qHTS of pediatric cancer cell lines to identify multiple opportunities for drug repurposing: Confirmatory screen for Rh30 cells (AID 1347126). Also: nearly all actives have a fitted effect of over 55% in size. Summed up:
as §1

Assay [15] in a line: qHTS of pediatric cancer cell lines to identify multiple opportunities for drug repurposing: Confirmatory screen for OHS-50 cells (AID 1347128). Summed up: as §1

N-terminal Xaa-Pro-Lys N-methyltransferase 1 (Homo sapiens), sequence (Q9BV86 whole entry, looked up): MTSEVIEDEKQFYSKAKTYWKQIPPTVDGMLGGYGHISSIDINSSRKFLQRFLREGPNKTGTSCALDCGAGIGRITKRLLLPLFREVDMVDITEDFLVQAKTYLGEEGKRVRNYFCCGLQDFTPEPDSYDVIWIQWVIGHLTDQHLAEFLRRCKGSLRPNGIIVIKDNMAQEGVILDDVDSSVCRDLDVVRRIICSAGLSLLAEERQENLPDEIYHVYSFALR
Furin (Homo sapiens), sequence (P09958 whole entry, looked up): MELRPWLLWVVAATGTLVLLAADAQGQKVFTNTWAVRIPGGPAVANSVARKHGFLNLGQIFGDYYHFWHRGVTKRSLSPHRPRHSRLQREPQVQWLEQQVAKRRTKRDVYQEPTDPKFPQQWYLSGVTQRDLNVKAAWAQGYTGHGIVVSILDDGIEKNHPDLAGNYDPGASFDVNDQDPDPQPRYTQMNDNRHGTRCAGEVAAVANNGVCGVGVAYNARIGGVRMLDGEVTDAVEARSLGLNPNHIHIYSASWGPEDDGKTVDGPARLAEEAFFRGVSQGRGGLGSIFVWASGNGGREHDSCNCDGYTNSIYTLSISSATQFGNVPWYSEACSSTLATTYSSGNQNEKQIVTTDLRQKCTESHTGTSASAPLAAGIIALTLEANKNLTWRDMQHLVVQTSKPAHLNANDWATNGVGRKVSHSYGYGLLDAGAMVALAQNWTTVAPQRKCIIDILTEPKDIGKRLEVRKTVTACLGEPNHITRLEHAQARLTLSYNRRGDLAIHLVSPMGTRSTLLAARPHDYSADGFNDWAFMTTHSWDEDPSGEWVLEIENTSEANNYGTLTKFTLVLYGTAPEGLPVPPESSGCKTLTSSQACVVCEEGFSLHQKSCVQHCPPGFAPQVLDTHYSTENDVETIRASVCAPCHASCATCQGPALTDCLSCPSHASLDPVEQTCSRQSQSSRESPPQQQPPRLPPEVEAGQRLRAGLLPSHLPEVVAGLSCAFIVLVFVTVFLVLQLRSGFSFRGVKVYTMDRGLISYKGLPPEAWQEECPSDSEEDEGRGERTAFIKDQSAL

Regarding `Cc1ccccc1C(OCCN(C)C)c1ccccc1` (stereo not given), the Potency entry in assay [1] and in [2] was “inactive” in each case.
Take `CCCCNc1cc(C(=O)O)cc(S(N)(=O)=O)c1Oc1ccccc1`: the Potency in assay [1] is 50.1 µM (active); in assay [3] it was 27 µM (active); in assay [2], 29.9 µM (active).
For the molecule `O=C1CCc2cc(OCCCCc3nnnn3C3CCCCC3)ccc2N1`, the Potency entry in [1] and in assay [2] was “inactive” throughout.
For the molecule `COc1cc(Nc2ncc3c(n2)-c2ccc(Cl)cc2C(c2c(F)cccc2OC)=NC3)ccc1C(=O)O`, the Potency in assay [4] is 261 nM (active); in assay [6] it was 20.8 µM (active); in assay [8], 147 nM (active); in assay [9] it was 233 nM (active); in assay [11], 10.4 µM (active). The Potency result in assay [5], in assay [7], in [10], in assay [12], in [13] and in [14] was “inactive” throughout. Besides, the Potency entry in assay [15] is “inactive”.
On to `CCCC(CCC)C(=O)O`, for which the Potency result in assay [1] and in assay [2] was “inactive” throughout.
For the molecule `O=C1CCC(N2C(=O)c3ccccc3C2=O)C(=O)N1` (stereo not given), the Potency result in [1] and in assay [2] was “inactive” throughout.
For `O=C(O)COCCN1CCN(C(c2ccccc2)c2ccc(Cl)cc2)CC1` (stereo not given), the Potency result in assay [2] was “inactive”.
As to `COc1ccccc1-c1cccc(-c2c(O)c3cc(C#N)c(Cl)cc3[nH]c2=O)c1`, in assay [3], the Potency entry was “inactive”.
For the molecule `CC(C[N+](C)(C)C)OC(N)=O` (stereo not given), the Potency result in assay [1] and in assay [2] was “inactive” throughout.
For `N=c1nc(N2CCCCC2)cc(N)n1O`, the Potency entry in [2] was “inactive”.
`Cc1cc(SCc2sc(-c3ccc(C(F)(F)F)cc3)nc2C)ccc1OCC(=O)O`: the Potency entry in assay [3] is “inactive”.
`CCCc1nc2c(C)cc(-c3nc4ccccc4n3C)cc2n1Cc1ccc(-c2ccccc2C(=O)O)cc1`: in assay [3], the Potency is 24.1 µM (active).
`NC(=O)c1cnccn1`: the Potency result in assay [1] and in assay [2] was “inactive” each time.
As for `N[C@@H]1CONC1=O`, the Potency entry in [1] and in [2] was “inactive” each time.
On to `CCOC(=O)N1CCC(=C2c3ccc(Cl)cc3CCc3cccnc32)CC1`, for which the Potency entry in assay [1] and in assay [2] was “inactive” in each case.
Turning to `CC(C)(C)NCC(O)c1ccc(O)c(CO)c1` (stereo not given), the Potency entry in assay [1] and in assay [2] was “inactive” throughout.
On to `Oc1ccc(C2CNCCc3c2cc(O)c(O)c3Cl)cc1` (stereo not given), for which the Potency was 44.7 µM (active) in assay [1] and 16.8 µM (active) in [2].
Turning to `c1ccc([C@H]2CN3CCSC3=N2)cc1`, the Potency result in [1] and in assay [2] was “inactive” throughout.
For the molecule `O=C(C1CC1)N1CC[C@@H](Cn2c(-c3ccc(-c4ccc5occc5c4)cc3)nc3cnccc32)C1`, the Potency in assay [3] is 15.2 µM (active).
As to `NS(=O)(=O)c1cc2c(cc1Cl)NC=NS2(=O)=O`, the Potency entry in assay [1] and in [2] was “inactive” in each case.
With `C[C@]12CCC(=O)C=C1CC[C@@H]1[C@@H]2[C@@H](O)C[C@@]2(C)[C@H]1CC[C@]2(O)C(=O)CO`, the Potency result in [1] and in [2] was “inactive” throughout.
Take `NC[C@H](O)c1ccc(O)c(O)c1`: the Potency entry in [2] is “inactive”.
As to `CC(C)c1onc(-c2c(Cl)cccc2Cl)c1COc1ccc(/C=C/c2cccc(C(=O)O)c2)c(Cl)c1`, the Potency in assay [3] is 8.55 µM (active).
Regarding `O=C(O)CCc1ccc(NCc2cccc(Oc3ccccc3)c2)cc1`, in assay [2], the Potency entry was “inactive”.
Consider `CCCc1nn(C)c2c(=O)[nH]c(-c3cc(S(=O)(=O)N4CCN(C)CC4)ccc3OCC)nc12`, for which the Potency entry in assay [2] is “inactive”.
In the case of `Cc1ccc(N(CC2=NCCN2)c2cccc(O)c2)cc1`, the Potency result in [1] and in assay [2] was “inactive” in each case.
Turning to `Clc1cccc(Cl)c1NC1=NCCN1`, the Potency result in assay [1] and in assay [2] was “inactive” in each case.
With `CCC(C)N(C)C(=O)c1cc2ccccc2c(-c2ccccc2Cl)n1` (stereo not given), the Potency result in assay [1] and in assay [2] was “inactive” throughout.
On to `NNCCc1ccccc1`, for which the Potency result in [2] is “inactive”.
Consider `O=c1[nH]cnc2[nH]ncc12`, for which the Potency entry in assay [1] and in assay [2] was “inactive” throughout.
Take `CC(=O)Oc1ccccc1C(=O)O`: the Potency in assay [2] was 26.7 µM (active).
As to `O=C(Nc1nc2ccccc2n1CCN1CCOCC1)c1cccc([N+](=O)[O-])c1`, the Potency result in assay [1] and in [2] was “inactive” each time.
Take `Cc1cc2c(C(C)C)c(O)c(O)c(C=O)c2c(O)c1-c1c(C)cc2c(C(C)C)c(O)c(O)c(C=O)c2c1O`: the Potency in assay [1] was 56.2 µM (active); in assay [2], 0.377 µM (active).
